Among the test systems are T-47D breast; BT-549 breast; MDA-MB-435 melanoma; SW-620 colon; MCF7 breast; HCT-116 colon; HCC-2998 colon; KM12 colon.
Holding throughout (assay): NCI-60 one-dose screen, 48 h (100 = growth as untreated, 0 = no growth, -100 = all killed)
Common to all, as to settings: 10 µM unless noted

Compounds without any hit were thinned out: in the full panel of roughly 83,000, 20% have a hit.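 Single-concentration screen, 48 h exposure, 96-well plates. Endpoint: percent growth. Below 10 = active.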 Values without a mark were called inactive. The source made the active and inactive calls.

As to `C=C1C(=O)O[C@H]2[C@H]1CC/C(COC(=O)CSCC(=O)OC/C1=C/CC[C@@]3(C)O[C@H]3[C@H]3OC(=O)C(=C)[C@@H]3CC1)=C\CC[C@@]1(C)O[C@@H]21`, the growth with T-47D breast was 12.3%; with BT-549 breast it was -1.44% (active); with MDA-MB-435 melanoma, 26.8%; in the assay with SW-620 colon, -29% (active); in the assay on MCF7 breast it was 23.4%; with HCT-116 colon it was -46.6% (active). Also, the figures for the growth in the assay with HCC-2998 colon and with KM12 colon were 94.5% and 69.4%, respectively.

Consider `O=c1c2cc(F)ccc2sc2c(NCCO)nc3ccccc3c12`, for which the growth is 93.1% with T-47D breast; 114% in the assay on BT-549 breast; 110% in the assay on MDA-MB-435 melanoma; 103% in the assay on SW-620 colon; 39.4% with MCF7 breast; 105% in the assay with HCT-116 colon. The growth with HCC-2998 colon is 116%; in the assay on KM12 colon, 105%.

In the case of `CC/C=C\C[C@@H]1C/C=C2/C(=O)C=C[C@H]2C/C=C\CCCC(=O)O1`, the growth in the assay on T-47D breast was 10.3%; in the assay with BT-549 breast it was -55.7% (active); in the assay with MDA-MB-435 melanoma it was -59.1% (active); in the assay on SW-620 colon, -65.1% (active); with MCF7 breast it was -9.37% (active); in the assay on HCT-116 colon, -93.5% (active). For the same compound, the growth is -83.3% (active) in the assay with HCC-2998 colon and -92.3% (active) in the assay on KM12 colon.

Turning to `CCOC(=O)Nc1ccc(C(=O)/C=C/c2ccccc2)cc1`, the growth was 84.3% with T-47D breast; 95.1% in the assay with BT-549 breast; 44.6% with MDA-MB-435 melanoma; 73.9% in the assay with SW-620 colon; 0.358% (active) in the assay on MCF7 breast; 6.33% (active) with HCT-116 colon. In addition, the growth is 34.4% in the assay on HCC-2998 colon and 8.51% (active) in the assay on KM12 colon.

With `O=C(CSc1nc2ccccc2[nH]1)Nc1cccc(Cl)c1`, the growth with T-47D breast was 83.4%; in the assay on BT-549 breast, 103%; in the assay with MDA-MB-435 melanoma it was 102%; in the assay on SW-620 colon, 95.7%; in the assay with MCF7 breast it was 102%; with HCT-116 colon, -54.9% (active). Besides, the growth in the assay with HCC-2998 colon is 103%; in the assay with KM12 colon, 99.5%.

For the compound `O=C(O)c1cn(C2CC2)c2cc(N3CCN(C(=O)Nc4nc(-c5ccccc5)cs4)CC3)c(F)cc2c1=O`, the growth in the assay on T-47D breast is 23.2%; in the assay with BT-549 breast, 10.3%; with MDA-MB-435 melanoma, 21%; in the assay with SW-620 colon it was 29.4%; with MCF7 breast, 7.78% (active); in the assay with HCT-116 colon it was 17.5%. Moreover, the values for the growth in the assay on HCC-2998 colon and with KM12 colon were 34.4% and 13.8%, respectively.

Regarding `COc1ccc(/C=C/c2c(C(=O)/C=C/c3ccc(Cl)cc3)c(C)nc3ccccc23)cc1`, the growth was 23.2% in the assay on T-47D breast; 54.5% with BT-549 breast; 2.02% (active) with MDA-MB-435 melanoma; -17% (active) in the assay on SW-620 colon; 26.2% in the assay with MCF7 breast; -64.6% (active) with HCT-116 colon. For the same compound, the growth in the assay with HCC-2998 colon is -48.6% (active); in the assay on KM12 colon, 30.2%.

For `COC(=O)c1ccc2[nH]c(O)c(C(=Nc3ccc(N(C)C(=O)CN4CCN(C)CC4)cc3)c3ccccc3)c2c1`, the growth with T-47D breast is 59.8%; in the assay on BT-549 breast it was 11.2%; in the assay on MDA-MB-435 melanoma, 27.2%; in the assay with SW-620 colon, 6.45% (active); in the assay on MCF7 breast it was 27.6%; in the assay on HCT-116 colon, 6.52% (active). In addition, the growth in the assay with HCC-2998 colon was 25.7%; with KM12 colon, 13.9%.

Regarding `CS(=O)(=O)Nc1cc(-c2ccc3ncnc(Nc4cccc(Cl)c4F)c3c2)cnc1Cl`, the growth was -4.02% (active) in the assay with T-47D breast; 17.9% in the assay on BT-549 breast; 46.2% in the assay with MDA-MB-435 melanoma; 46.3% in the assay on SW-620 colon; 11% in the assay with MCF7 breast; 46.7% with HCT-116 colon. Further, the values for the growth in the assay with HCC-2998 colon and in the assay with KM12 colon were 45.3% and 69.3%, respectively.

As for `COc1cc(C(=O)N/N=C/c2cc3cc(OCc4ccccc4)ccc3nc2OC)cc(OC)c1OC`, the growth is 54.3% in the assay with T-47D breast; 73.4% in the assay on BT-549 breast; 88.3% in the assay with MDA-MB-435 melanoma; 91.6% in the assay on SW-620 colon; 78.4% with MCF7 breast; 85.7% with HCT-116 colon. The results for the growth with HCC-2998 colon and in the assay with KM12 colon were 96.7% and 96.2%, respectively.

Take `COc1cccc(Cc2nn3cc(-c4ccccc4)nc3s2)c1`: the growth with T-47D breast is 91.2%; in the assay with BT-549 breast, 91.6%; in the assay on MDA-MB-435 melanoma, 79.2%; in the assay on SW-620 colon, 30.6%; in the assay with MCF7 breast, 27.5%; with HCT-116 colon, 2.81% (active). The growth in the assay on HCC-2998 colon was 104%; in the assay on KM12 colon it was 88.8%.

Turning to `COc1cc(CCC[P+](c2ccccc2)(c2ccccc2)c2ccccc2)c(OC)c(OC)c1OC`, the growth in the assay on T-47D breast is 63.5%; in the assay with BT-549 breast, 72.9%; in the assay with MDA-MB-435 melanoma, 0.374% (active); with SW-620 colon, 82.6%; in the assay on MCF7 breast it was 39%; in the assay with HCT-116 colon, 61.9%. The figures for the growth in the assay with HCC-2998 colon and in the assay with KM12 colon were 100% and 75.9%, respectively.

Take `CCc1ccc2nc(NC(=O)Cc3csc(NC(=O)c4ccco4)n3)sc2c1`: the growth was 55.1% in the assay on T-47D breast; 57.4% with BT-549 breast; 90.6% in the assay with MDA-MB-435 melanoma; 101% in the assay on SW-620 colon; 18.3% with MCF7 breast; 78% in the assay on HCT-116 colon. The growth in the assay with HCC-2998 colon is 101%; in the assay on KM12 colon, 78.6%.

For `COc1cccc(OC)c1C(=O)N[C@@H]1C(=O)N2[C@@H]1SC(C)(C)[C@@H]2C(=O)O`, the growth was 98.3% in the assay with T-47D breast; 95.4% in the assay with BT-549 breast; 105% in the assay with MDA-MB-435 melanoma; 107% with SW-620 colon; 98% in the assay with MCF7 breast; 97.9% in the assay with HCT-116 colon. Moreover, the growth was 105% with HCC-2998 colon and 107% with KM12 colon.

In the case of `O=c1cc(SCc2ccccc2)nc[nH]1`, the growth was 114% in the assay with T-47D breast; 103% in the assay with BT-549 breast; 106% with MDA-MB-435 melanoma; 107% in the assay on SW-620 colon; 101% with MCF7 breast; 104% with HCT-116 colon. For the same compound, the growth in the assay on HCC-2998 colon was 112%; in the assay with KM12 colon it was 94.8%.

These data come from PubChem BioAssay (NCI).
